# Records with an inconclusive call do not appear. A call without a number means that no potency is given here. Active and inactive are the calls of the source. Calls come from the whole dose curve; as a rule, active = well fitted activation curve with a large enough effect in the repeat runs; inconclusive = weak or mixed curves; inactive = flat fitted curve, though single readings scatter.
# Assay: A CellTox Green Cytotoxicity Assay to monitor cytotoxicity in HEK293 cells - 40 hour (AID 1224871); note: nearly all actives have a fitted effect of over 45% in size
# Conditions: CellTox Green fluorescence; series mostly up to 76.8 µM
# From the text: National Center for Advancing Translational Sciences [NCATS]
# NIH Chemical Genomics Center [NCGC]
# U.S. Environmental Protection Agency [EPA]
# National Institutes of Environmental Health Sciences [NIEHS]
# National Toxicology Program [NTP]
# Cell-based models are critical for drug discovery. Determining the natural cytotoxic effects resulting from test compounds is an essential research activity. A CellTox Green Cytotoxicity Assay to monitor cytotoxicity in real time of continues cell culture during 40 hours of the compound treatment was used to screen Tox21 10K library compounds in Hek293 cells. CellTox Green Cytotoxicity Assay is a nonlytic, homogeneous, biofluorescent method to measure cytotoxicity in cell culture after experimental manipulation. The assay system uses a proprietary asymmetric cyanine dye that is excluded from viable cells but preferentially stains the dead cell's DNA. […] Viable cells produce no appreciable increases in fluorescence. Therefore, the fluorescence signal produced by the binding interaction with dead cell DNA is proportional to cytotoxicity.
# The mixture of Hek293 cell suspension and reagents were dispensed at 600cells/6 ul/well in 1536-well tissue culture treated black solid bottom plates using a Multidrop dispenser. After the assay plates were incubated at a 37 C/5% CO2 incubator for 5 hours, 23 nL of compounds dissolved in DMSO, positive and negative controls was transferred to the assay plate by a pintool work station. The plates were incubated at 37 C for 40 hours. The fluorescence intensity were measured at 0h, 8h, 16h, 24h, 32h and 40h time points using ViewLux plate reader during compound treatment.
# Potency is the fitted concentration of half-maximal effect.
SMILES,Potency,cytotoxicity increase
CCN=C1C=CC(=C(c2ccc(N(CC)CC)cc2)c2ccc(N(CC)CC)cc2)c2ccccc21,12.2 µM (active),–
S=C(SSSSSSC(=S)N1CCCCC1)N1CCCCC1,0.241 µM (active),–
CCc1ccc(O)c(C(C)(C)C)c1,38.9 µM (active),–
Cc1c(-c2ccc(O)cc2)n(Cc2ccc(OCCN3CCCCCC3)cc2)c2ccc(O)cc12,16.9 µM (active),–
CC(C)c1cccc(C(C)C)c1N1C(=O)c2ccc(O)cc2C1=O,49 µM (active),–
C[Si](C)O[Si](C)C,inactive,–
CCCC(O)C(O)CO (stereo not given),inactive,–
CC1CNCC(C)O1 (stereo not given),inactive,–
CN(C)CCN1CCOCC1,inactive,–
NC1(c2ccc(-c3nc4ccn5c(=O)[nH]nc5c4cc3-c3ccccc3)cc2)CCC1,26.8 µM (active),–
O=C(O)CC(=O)O,inactive,–
CCc1ccc(C)nc1,inactive,–
CCCCCCCC(OC)OC,inactive,–
CSc1c(Cl)c(Cl)c(Cl)c(Cl)c1Cl,48.7 µM (active),–
NCCCCCCNCCCCCCN,inactive,–
CO[Si](CCC1CCC2OC2C1)(OC)OC (stereo not given),inactive,–
C=CC(=C)CC/C=C(\C)CCC=C(C)C,–,4.27% [at 15.8 µM] (inactive)
CCCCN(CCCC)CCC(O)c1cc2c(Cl)cc(Cl)cc2c2cc(C(F)(F)F)ccc12 (stereo not given),inactive,–
O=C1OC(OC(=O)c2cccnc2Nc2cccc(C(F)(F)F)c2)c2ccccc21 (stereo not given),inactive,–
Cn1cnc2ncnc(N)c21,inactive,–

SMILES,Potency,cytotoxicity increase
Cc1ccc(O)cn1,inactive,–
O=S(O)O,–,-2.31% [at 15.8 µM] (inactive)
OCCC(O)CO (stereo not given),inactive,–
CC(C)(C)c1n[nH]c(=O)n(N)c1=O,inactive,–
CC(CN(C)C)CN1c2ccccc2CCc2ccccc21 (stereo not given),inactive,–
COC(=O)CC(C)CCC=C(C)C (stereo not given),inactive,–
Cc1cccc(C)c1NC(=O)CN1CCN(CCCC(c2ccc(F)cc2)c2ccc(F)cc2)CC1,21.3 µM (active),–
CCCCOc1ccc(C(=O)CCN2CCCCC2)cc1,19 µM (active),–
O=C[C@H](O)[C@H](O)[C@H](O)CO,inactive,–
CC1=C(/C=C/C(C)=C/C=C/C(C)=C/C(=O)Nc2ccc(O)cc2)C(C)(C)CCC1,inactive,–
C=CC(=O)OCCOCC(CC)(COCCOC(=O)C=C)COCCOC(=O)C=C,14.4 µM (active),–
CC(C)c1ccccc1N,inactive,–
O=C1NC2CCCCN2C12CCN(CCCN1c3ccccc3CCc3ccc(Cl)cc31)CC2 (stereo not given),21.3 µM (active),–
CC(=O)O[C@@H]1C[C@@H]2CC[C@@]1(C)C2(C)C,inactive,–
C=CC(=C)CCC=C(C)C,inactive,–
COc1ccccc1C=O,inactive,–
CCNc1nc(NC(C)CC)nc(OC)n1 (stereo not given),inactive,–
Nc1ncnc2c1ncn2[C@@H]1O[C@H](COP(=O)(O)O)[C@@H](O)[C@H]1O,inactive,–
C/C=C/c1ccc(OC)c(OC)c1,inactive,–
c1ccc2c(c1)CCC2,inactive,–

# From PubChem BioAssay (Tox21)
